# Screening results: PubChem, National Center for Advancing Translational Sciences (NCATS)
# HT1080 IDH1KD tx = HT-1080 IDH1 knockdown cell toxicity (counter line); 360,000 compounds, 2% hits; AID 686971; Potency, µM (top dose mostly 46.1 µM), inactives show at the highest dose activity, negative = toxicity, usual class: cytotoxic; HT-1080 IDH1 knockdown viability, ATP luminescence, 48 h;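 note: potency is the fitted concentration of half-maximal effect; 0% = DMSO wells and -100% = cell-free medium wells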
#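 HT-1080-IDH1KD cells (IDH1 knocked down), 750/well in RPMI with 5% FBS, treated with compound 48 h at 37 degrees C. Viability by CellTiter-Glo luminescence, normalised to DMSO and no-cell wells; concentration-response curves classed.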
# HT1080-NT tox = kills 2HG-producing HT-1080-NT fibrosarcoma cells. Potency, µM (top dose mostly 46.1 µM), for inactives: at the highest dose activity, negative = less viability, actives largely listed as cytotoxic. HT-1080-NT fibrosarcoma viability, CellTiter-Glo ATP luminescence, 48 h. 360,000 compounds, 1.6% hits. AID 686970;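 note: NT is the 2HG producing partner of a matched IDH1 knockdown line; potency is the fitted concentration of half-maximal effect; 0% = DMSO-treated cells and -100% = media-only wells without cells; nearly all actives have a fitted effect of over 55% in size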
#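 Compounds were tested in concentration-response format on HT-1080-NT cells for 48 hours at 37 degrees C. Cell viability came from CellTiter-Glo luminescence; curves were classified by r2, response magnitude and activity.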
# DT40 TDP1 no CPT = qHTS for Inhibitors of human tyrosyl-DNA phosphodiesterase 1 (TDP1): qHTS in cells in absence of CPT; DT40 Tdp1-/- hTDP1 cells, no CPT, ATP luminescence, 48 h; Potency, µM (series often up to 46.2 µM), for inactives: top-dose activity change, negative = growth inhibition, most hits filed as inhibitors; 420,000 compounds, 15% hits; AID 686978, 2013; note: potency is the fitted concentration of half-maximal effect; nearly all actives have a fitted effect of over 55% in size
#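 No-CPT arm: Tdp1-/-;hTDP1 DT40 cells (400/well) plus compounds, incubated ≥48 hr at 37 °C. Readout CellTiter-Glo luminescence.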
# DT40 TDP1 CPT = growth inhibition of DT40 Tdp1-/-;hTDP1 cells with camptothecin (screen for TDP1 inhibitors); chicken DT40 Tdp1-/-;hTDP1 cells + 20 nM CPT, ATP luminescence, 48 h; Potency, µM (top dose mostly 46.2 µM), inactives show at the highest dose activity change, negative = growth inhibition, usual class: inhibitors; 420,000 compounds, 12% hits; AID 686979; note: potency is the fitted concentration of half-maximal effect; nearly all actives have a fitted effect of over 55% in size
#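 Chicken DT40 Tdp1-/- cells stably complemented with human TDP1 were seeded at 400 cells/well in medium containing 20 nM camptothecin, exposed to pin-transferred compounds, and grown at 37 °C for at least 48 hr. Viability was read as ATP luminescence.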
# IL-1B inflam inh = inhibitors of inflammasome signaling (IL-1 beta secretion); THP-1 LPS/ATP IL-1B secretion, AlphaLISA, 16 h; stronger effect = lower value; activity change, % at 57.5 µM; 360,000 compounds, 4.7% hits; in the data active = activity change below about -50%; inconclusive = mostly about -30% to -49%
#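 THP-1 cells pretreated 1 hr with compounds (up to 57.5 uM final), then stimulated with LPS (250 ng/mL final) plus ATP (1.25 mM final); secreted IL-1B measured by AlphaLISA after 16 hr, decreased signal indicating inhibition.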
# uPA surface inh = blocks generation of uPA at the cell surface | cell surface uPA generation assay, qHTS | Potency, µM (titrated, usually from 38.3 µM), for inactives: top-dose activity change, negative = inhibition, most hits filed as inhibitors | 330,000 compounds, 0.31% hits; active = well fitted inhibition curve with a large enough effect; inconclusive = small, poorly fitted or top-dose-only effect; inactive = no such curve, though single readings can be large or run the other way; tested in mouse RAW 264.7 cells; note: potency is the fitted concentration of half-maximal effect; nearly all actives have a fitted effect of over 55% in size
# * marks the source's active call; other numbers are inactive results; i = inactive; ? = inconclusive; . = not tested or not shown; [ ] = another dose, or the depositor's remark. Only some compounds are listed: those with a hit (about 19% of all), similar ones and a draw of the others. Unless noted, calls come from the whole dose curve; as a rule, active = well fitted curve in the direction sought with a large enough effect; inconclusive = small, poorly fitted or top-dose-only effect, or another doubt; inactive = no such curve, though single readings can be large; an effect the other way counts as inactive or inconclusive. Unless noted, % is set by controls: 0 for no effect and ±100 for the full control effect.
SMILES,HT1080 IDH1KD tx,HT1080-NT tox,DT40 TDP1 no CPT,DT40 TDP1 CPT,IL-1B inflam inh,uPA surface inh
CCOC(=O)c1c(Oc2ccc(C(C)=O)cc2)nnc(-c2ccccc2)c1-c1ccccc1,.,.,26µM*,21µM*,.,.
Cc1ccc(CNC(=O)c2ccc3c(c2)CCN3S(=O)(=O)c2ccc(Br)cc2)cc1,.,.,-24%,-18%,.,.
Clc1ccc(C2Nc3cccc4cccc(c34)N2)cc1,-4%,-1%,?,?,-4,4%
O=C(Oc1oc(-c2ccco2)nc1C=Nc1ccc(Cl)cc1)c1ccco1,-3%,-7%,9.2µM*,10µM*,-3,0%
O=[N+]([O-])c1cc(Cl)ccc1N1CCCC1,7%,0%,-36%,-10%,0,-3%
FC(F)(F)COc1nc(N2CCOCC2)nc(N(c2ccccc2)c2ccccc2)n1,?,?,21µM*,?,-5,1%
CN(C1CCCCC1)S(=O)(=O)c1ccc2c(c1)c(=O)c(C(=O)O)cn2C,7%,0%,-4%,-19%,16,.
Cc1ccc(C(=O)O)cc1S(=O)(=O)Nc1ccccc1C(=O)NC1CC1,1%,3%,3%,13%,21,-1%
COc1cccc(/C=C/C(=O)NCCc2ccc(OC)c(OC)c2)c1,8%,14%,?,?,-18,0%
CC(=O)c1cc(CN2CCC(n3nccc3NC(=O)c3ccccc3)CC2)cs1,-1%,-3%,-7%,1%,0,1%
Cc1ccccc1N1C(=O)C(Oc2ccc(Cl)cc2)C1CNCCCOC(C)C (configuration not stated),16µM*,16µM*,26µM*,?,-91*,-6%
CCCc1nc2ccccc2c(C(=O)OCC(=O)Nc2c(C)n(C)n(-c3ccccc3)c2=O)c1CC,-8%,-8%,16µM*,?,15,6%
NC(=S)N/N=C1/CCSc2ccc3ccccc3c21,?,26µM*,2.6µM*,3.7µM*,-95*,1%
CCOCCOc1nc2c(c(=O)n(C)c(=O)n2C)n1Cc1ccc(C)cc1,0%,-5%,8.2µM*,?,10,10%
CCOc1cc(Cl)c(S(=O)(=O)NCc2cccnc2)cc1Cl,-7%,-14%,?,?,13,-3%
Cc1ccc(-n2c(=O)c3c(c4cc(C)ccc4n3C)n(CC(=O)N3CCCC3)c2=O)cc1,.,.,?,-16%,.,.
CN(C)c1ccc(N=Cc2nc(-c3ccccc3)oc2O)cc1,20%,-1%,-1%,-7%,-18,-4%
COc1cc(/C=C2/C(=O)ON=C2c2ccccc2)ccc1O,-7%,-13%,18µM*,23µM*,-105*,2%
CC(C)N1CC2(CC(c3ccccc3C(F)(F)F)=NO2)CN1C(=O)c1ccco1 (configuration not stated),-6%,16%,8.2µM*,?,-5,.
COc1cccc2[nH]c3ccccc3c(=O)c12,2%,2%,?,-94%,0,-23%
